# PP1 counter – blocks human PP1-alpha phosphatase, a PP5 counter-screen. P62136. purified PP1alpha, OMFP fluorescence. inhibition, % at 6.7 µM. 0.9% of 320,000 active;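 active means inhibition above the mean inhibition of all tested compounds plus 3 SD, computed separately for each screening campaign, cut at about 15% in these data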
# pPAFAH inh – inhibitors of human plasma PAF acetylhydrolase (pPAFAH). Q13093. inhibition, % at 3.39 µM. 1.5% of 330,000 active. recombinant pPAFAH, FP-rhodamine probe fluorescence polarization. AID 463082;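 active means inhibition above the mean inhibition across the screen plus 3 SD, cut at about 25% in these data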;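 further: inhibitors block binding of the rhodamine activity-based probe so polarization drops; 0% = enzyme with DMSO and 100% = wells lacking pPAFAH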
# PAFAH1B3 inh – inhibitors of human PAFAH1B3. Q15102. recombinant PAFAH1B3, FP-rhodamine probe, fluorescence polarization. inhibition, % at 3.39 µM. 0.28% of 340,000 active;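 active means inhibition above the screen-wide average of all tested compounds plus 3 SD, cut at about 25% in these data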;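 further: 0% = enzyme with DMSO only and 100% = wells lacking PAFAH1B3 protein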
# PAFAH2 FP inh – PAFAH2 (human) inhibition; recombinant PAFAH2, FP-rhodamine activity probe, fluorescence polarization; inhibition, % at 3.39 µM; 0.99% of 340,000 active;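 active means inhibition above the mean over all tested compounds plus 3 SD, cut at about 30% in these data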;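 further: inhibitors block probe labeling of enzyme so polarization drops; 0% = enzyme with DMSO and 100% = wells lacking PAFAH2 protein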
# PP5 inh – PP5 (human) phosphatase inhibition; inhibition, % at 6.7 µM; purified PP5c, OMFP substrate fluorescence; 0.18% of 320,000 active;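 active means inhibition above the campaign's mean inhibition across all tested compounds plus 3 SD, cut at about 9.5% in these data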;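 further: 0% = DMSO only and 100% = 100 µM cantharidin control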
# PAFAH1B2 FP inh – PAFAH1B2 (human) inhibition; P68402; recombinant PAFAH1B2, FP-rhodamine activity probe, fluorescence polarization; inhibition, % at 3.39 µM; 1.2% of 340,000 active;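 active means inhibition above the mean of all tested compounds plus 3 SD, cut at about 24% in these data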;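 further: 0% = enzyme with DMSO and 100% = wells lacking PAFAH1B2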
# Target sequence (P68402 whole entry, looked up): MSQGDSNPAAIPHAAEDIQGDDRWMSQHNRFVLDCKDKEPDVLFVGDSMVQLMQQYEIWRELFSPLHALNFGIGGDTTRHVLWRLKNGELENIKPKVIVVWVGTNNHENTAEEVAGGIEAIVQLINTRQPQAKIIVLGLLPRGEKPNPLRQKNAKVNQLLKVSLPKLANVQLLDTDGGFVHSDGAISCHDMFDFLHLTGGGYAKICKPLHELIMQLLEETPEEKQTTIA
# * = called active by the depositor; · = not tested or not shown. An excerpt weighted towards active compounds, which were near 3.4% of everything screened.
SMILES,PP1 counter,pPAFAH inh,PAFAH1B3 inh,PAFAH2 FP inh,PP5 inh,PAFAH1B2 FP inh
Nc1ccccc1-n1cccc1,-1,4,·,·,1,·
CC(NC(=O)COC(=O)COc1ccc(Cl)cc1)c1ccccc1 (configuration not stated),·,15,2,1,·,18
O=C(N/N=C/c1cc([N+](=O)[O-])ccc1O)C12CC3CC(CC(C3)C1)C2,1,6,7,91*,-1,42*
CC1CCc2sc(C(=O)N3CCN(c4ncccn4)CC3)cc2C1 (configuration not stated),1,28*,-7,5,0,0
O=C(O)c1cccc(Cn2c(Cl)c(/C=N/Nc3ccccc3)sc2=O)c1,5,27*,10,13,2,-1
C#CCOCCOCCOCCNc1nc(N2CCN(C(=O)CCCCCCCCCCNC(=O)[C@H]([C@@H](C)CC)n3cc(CCCCN=C(N)N)nn3)CC2)nc(N2CCN(C(=O)CCCCCCCCCCNC(=O)[C@H](CCCCN)n3cc(C[C@@H](C)CC)nn3)CC2)n1,71*,-5,·,·,9,·
Cn1c(SCC(=O)Nc2nccs2)nnc1-c1ccc(S(=O)(=O)N2CCCC2)cc1,3,-6,4,1,4,6
S=c1sscc1-c1ccccc1,·,·,3,10,·,10
COCCCn1nnnc1SCC(=O)Nc1nc2ccccc2s1,-2,1,-2,6,0,5
Cc1ccc(CCNC(=O)C2CCC(=O)N2C2CCCC2)cc1 (configuration not stated),2,-1,-9,-2,2,27*
Cc1ccccc1CSc1ncnc2ccccc12,-2,32*,6,-2,5,4
CCn1c(C)cc(/C=C2\NC(=O)N(Cc3ccc(Cl)cc3)C2=O)c1C,14,11,1,3,2,8
Cc1ccc(SCc2[nH]nc3c2C(c2ccco2)C(C#N)=C(N)O3)cc1 (configuration not stated),0,7,14,7,1,34*
O=C(O)CSc1nnc(-c2cccc(S(=O)(=O)N3CCOCC3)c2)n1-c1ccc(F)cc1,·,0,9,2,·,8
NNC(=O)c1nn(-c2ccccc2)cc1O,6,31*,·,·,0,·
N/C(=N\OC(=O)CCC1CCCCC1)c1cccc([N+](=O)[O-])c1,-3,10,4,16,3,40*
CC(/C=C1\SC(=S)N(NS(=O)(=O)c2ccccc2)C1=O)=C\c1ccccc1,10,10,9,7,0,39*
CCOC(=O)Cn1c(=O)oc2cc(S(=O)(=O)NCCCc3ccccc3)ccc21,-3,4,7,3,-1,10
CCC1CCCCN1S(=O)(=O)c1ccc(-n2cnnn2)c(C)c1 (configuration not stated),-1,1,5,12,2,0
N#CC1=C(S)N(c2ccccc2)C(c2ccc(-c3cc(Cl)ccc3Cl)o2)NC1=O (configuration not stated),13,36*,5,-2,2,7
COCCn1c(SCc2nc3scc(-c4ccc(Cl)cc4)c3c(=O)[nH]2)nnc1-c1cccc(C)c1,16*,14,0,-14,3,-3
CCOC(=O)Cn1cnc(-c2ccc([N+](=O)[O-])cc2)c1,1,2,-3,-8,2,4
N#Cc1ccc(OCC(=O)N2CCN(c3ccc(C(F)(F)F)cn3)CC2)cc1,-4,-9,13,-5,5,5
COc1ccc(CCNC(=O)COC(=O)c2ccc(C)s2)cc1OC,-3,-1,6,6,1,7
CCOc1cc(/C=C(/C#N)c2ccc(F)cc2)ccc1OCc1ccc(C(=O)O)o1,1,9,-1,-5,4,32*
SMILES,PP1 counter,pPAFAH inh,PAFAH1B3 inh,PAFAH2 FP inh,PP5 inh,PAFAH1B2 FP inh
S=c1[nH]nc(Cc2ccccc2)n1-c1cccc2ccccc12,-4,4,-6,2,2,28*
COc1ccc(C2=CC3=C(Br)C(=O)C(C)(OC(=O)c4ccco4)C(=O)C3=CO2)cc1 (configuration not stated),5,23,7,20,-2,10
O=C(O)C1(c2ccccc2)CCN(S(=O)(=O)c2cccc(Cl)c2)CC1,3,3,0,3,0,13
CCOc1ccc(NC(=O)C23CC4CC(C2)CC(c2ccccc2)(C4)C3)cc1,1,4,8,5,1,27*
O=c1c2ccccc2nc2n1-c1ccccc1CCC2,3,0,4,-7,1,2
CCOC(=O)Cn1c(=O)oc2cc(S(=O)(=O)Nc3ccc(F)cc3)ccc21,3,28*,-2,-4,3,4

# Bioassay records: PubChem, The Scripps Research Institute Molecular Screening Center
